Data taken from PubChem BioAssay (Tox21).
Inconclusive results are not listed. A call without a number means that no potency is given here. Some structures have more than one record in an assay (separate samples or runs), and their calls can disagree. Calls of active or inactive are those of the source. Unless noted, the call rests on the fitted dose curve; in most records, active means well fitted curve in the direction sought with a large enough effect in the repeat runs; inconclusive means weak or mixed curves; inactive means no such curve, though single readings can be large; an effect the other way counts as inactive or inconclusive.

How the values were obtained:
[1] = qHTS assay to identify small molecule agonists of the hypoxia (HIF-1) signaling pathway - cell viability counter screen (AID 1224844; calls by dose curve; further: nearly all actives have a fitted effect of over 50% in size; further: potency means the concentration at half of the fitted maximal effect)
Summary of the method: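 Viability counter screen: HRE-bla ME-180 cells plated 5 hrs before compound addition, treated 17 hrs at 37C and 5% CO2, then CellTiter-Glo added after the FRET reporter read; luminescence after 30 min.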

[2] = qHTS assay to identify small molecule agonists of the hypoxia (HIF-1) signaling pathway (AID 1224846; active means well fitted activation curve with a large enough effect in the signal ratio in the repeat runs, not every such curve was filed as active; the % refers to the signal ratio)
Summary of the method: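 Agonist mode reporter screen. ME-180 cells stably expressing bla under HRE control received test compounds in DMSO for 17 hrs (37C, 5% CO2), and beta-lactamase activity was then detected with the CCF4-AM FRET substrate.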

[3] = qHTS assay to identify small molecule agonists of H2AX - cell viability counter screen (AID 1224847; calls by dose curve; further: nearly all actives have a fitted effect of over 30% in size; further: potency means the concentration at half of the fitted maximal effect)
Summary of the method: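 CHO-K1 wt, 1000 cells/well, o/n 37C; cpds 15 conc, 3 h 37C, 0.76% DMSO; CellTiter-Glo, 30 min RT, luminescence.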

[4] = qHTS assay to identify small molecule antagonists of the estrogen related receptor (ERR) signaling pathway from Tox21 library (AID 1224848); further: nearly all actives have a fitted effect of over 50% in size; further: potency means the concentration at half of the fitted maximal effect
Summary of the method: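 ERR cell line, 2,000 cells/well. 6 h settle, then compound (DMSO) added; 18 h at 37 C; ONE-Glo luminescence after 30 min RT.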

[5] = qHTS assay to identify small molecule agonists of the estrogen related receptor (ERR) signaling pathway from Tox21 library (AID 1224849; calls by dose curve; further: nearly all actives have a fitted effect of over 15% in size); conditions: ERR reporter cell line, ONE-Glo luciferase, 18 h; at 92.4 µM (top of the series) unless noted
Summary of the method: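 Quantitative HTS in agonist format: NTP ERR cell line, compounds transferred in DMSO after 6 h plating, 18 h incubation at 37 C, ONE-Glo luminescence endpoint.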

[6] = qHTS RealTime-Glo MT Cell Viability Assay in HepG2 cells - 24 hour (AID 1224867); further: nearly all actives have a fitted effect of over 50% in size
Summary of the method: (§1)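 qHTS, HepG2, 600 cells/well, RealTime-Glo (NanoLuc + prosubstrate) added with cells; 5 h preincubation; DMSO compound addition; 37 C; luminescence at 0/8/16/24/32/40 h.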

[7] = qHTS RealTime-Glo MT Cell Viability Assay in HEK293 cells - 32 hour (AID 1224868); further: nearly all actives have a fitted effect of over 50% in size; further: potency means the concentration at half of the fitted maximal effect
Summary of the method: (§2)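 Assay medium contained NanoLuc luciferase plus cell-permeant prosubstrate, added with HEK293 cells at 600 cells/well. After 5 h at 37 C/5% CO2 compounds were added; plates stayed at 37 C for 40 h with serial luminescence reads.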

[8] = A CellTox Green Cytotoxicity Assay to monitor cytotoxicity in HEK293 cells - 0 hour (AID 1224869); further: nearly all actives have a fitted effect of over 50% in size
Summary of the method: (§3)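 Dead-cell fluorescence measured kinetically: asymmetric cyanine dye, HEK293, 600 cells/well, 5 h settle, 23 nL cpd/DMSO, 37 C, reads 0–40 h every 8 h.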

[9] = qHTS RealTime-Glo MT Cell Viability Assay in HepG2 cells - 40 hour (AID 1224870); further: nearly all actives have a fitted effect of over 50% in size
Summary of the method: (§4)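 Real-time viability: cells seeded at 600 per well together with NanoLuc and cell-permeant prosubstrate, compounds added after 5 h incubation. Luminescence tracked at 0, 8, 16, 24, 32 and 40 h of exposure.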

[10] = A CellTox Green Cytotoxicity Assay to monitor cytotoxicity in HEK293 cells - 40 hour (AID 1224871); further: nearly all actives have a fitted effect of over 45% in size; further: potency means the concentration at half of the fitted maximal effect
Summary of the method: as §3

[11] = qHTS RealTime-Glo MT Cell Viability Assay in HEK293 cells - 16 hour (AID 1224872); further: nearly all actives have a fitted effect of over 50% in size; further: potency means the concentration at half of the fitted maximal effect
Summary of the method: as §2

[12] = qHTS RealTime-Glo MT Cell Viability Assay in HepG2 cells - 8 hour (AID 1224873); further: nearly all actives have a fitted effect of over 55% in size
Summary of the method: as §4

[13] = qHTS RealTime-Glo MT Cell Viability Assay in HEK293 cells - 40 hour (AID 1224874); conditions: RealTime-Glo luminescence; max response: stronger effect = lower value; further: nearly all actives have a fitted effect of over 50% in size; further: potency means the concentration at half of the fitted maximal effect
Summary of the method: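 600 HEK293 cells per well, dispensed already mixed with RealTime-Glo MT reagents. Compound dosing came 5 h later. The same wells were read for luminescence at 0, 8, 16, 24, 32 and 40 h of exposure at 37 C.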

[14] = A CellTox Green Cytotoxicity Assay to monitor cytotoxicity in HEK293 cells - 24 hour (AID 1224875); further: nearly all actives have a fitted effect of over 45% in size
Summary of the method: as §3

[15] = A CellTox Green Cytotoxicity Assay to monitor cytotoxicity in HepG2 cells - 16 hour (AID 1224876); further: nearly all actives have a fitted effect of over 45% in size
Summary of the method: (§5)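 First, HepG2 cells (600/well) mixed with reagent were plated; second, after 5 h at 37 C they received compounds via pintool; third, fluorescence was measured at 0 h through 40 h at 8 h intervals.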

[16] = qHTS RealTime-Glo MT Cell Viability Assay in HepG2 cells - 32 hour (AID 1224877); further: nearly all actives have a fitted effect of over 55% in size
Summary of the method: as §1

[17] = A CellTox Green Cytotoxicity Assay to monitor cytotoxicity in HepG2 cells - 24 hour (AID 1224878); further: nearly all actives have a fitted effect of over 45% in size
Summary of the method: as §5

[18] = qHTS assay to identify small molecule agonists of H2AX (AID 1224845; active means well fitted activation curve with a large enough effect in the signal ratio in the repeat runs, not every such curve was filed as active; the % refers to the signal ratio)
Summary of the method: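 Phospho-H2AX Ser139 measured by HTRF (ex 320 nm; em 665 and 620 nm) after 24 hr antibody incubation. Compounds, 15 concentrations, 0.76% DMSO, were applied to CHO-K1 cells for 3hr at 37C before lysis.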

[19] = A CellTox Green Cytotoxicity Assay to monitor cytotoxicity in HepG2 cells - 40 hour (AID 1224879); further: nearly all actives have a fitted effect of over 40% in size; further: potency means the concentration at half of the fitted maximal effect
Summary of the method: as §5

Row | Structure (SMILES) | Potency [1] | outcome [2] | Potency [3] | Potency [4] | activity change, positive = activation [5] | Potency [6] | Potency [7] | Potency [8] | Potency [9] | Potency [10] | Potency [11] | Potency [12] | max response [13] | Potency [14] | Potency [15] | Potency [16] | Potency [17] | Potency [18] | Potency [19] | Potency [13]
1 | c1ccc(C2CC2)c(OCC2=NCCN2)c1 | inactive | inactive | inactive | inactive | 4.99% [at 42.5 µM] (inactive) | inactive | inactive | inactive | inactive | inactive | inactive | inactive | 3.13% (inactive) | inactive | inactive | inactive | inactive |  |  | 
2 | COP(=O)(OC)O/C(=C/Cl)c1cc(Cl)c(Cl)cc1Cl | inactive |  |  | 22.9 µM (active) | -67.5% (inactive) | inactive |  | inactive |  |  |  | inactive |  | inactive | inactive | inactive | inactive | inactive | 36.6 µM (active) | 
3 | COCC(C)N(C(=O)CCl)c1c(C)csc1C (centres undefined) | inactive | inactive | inactive | 27.3 µM (active) | -54.8% (inactive) | inactive | inactive | inactive | inactive | inactive | inactive | inactive | 17.2% (inactive) | inactive | inactive |  | inactive |  |  | 
4 | O=[N+]([O-])c1ccc(F)c([N+](=O)[O-])c1 | 12.4 µM (active) |  | 57.2 µM (active) | 43.7 µM (active) | -38.2% (inactive) | inactive |  | inactive | inactive | inactive |  | inactive |  |  | inactive | inactive | inactive | inactive |  | 
5 | CCOP(=S)(OCC)Oc1nc(Cl)c(Cl)cc1Cl | inactive | inactive | 56.8 µM (active) |  |  | inactive | 21.9 µM (active) and inactive | inactive | inactive | 34.8 µM (active) and inactive | 21.9 µM (active) and inactive | inactive | -11.7% (inactive) |  | inactive |  | inactive |  | inactive | 24.6 µM (active)
6 | Cc1ccccc1CCl | inactive | inactive | inactive | inactive | 7.48% (inactive) | inactive | inactive | inactive |  | inactive | inactive | inactive | -6.69% (inactive) | inactive | inactive | inactive | inactive | inactive | inactive | 
7 | CC(Cl)C(C)Cl (centres undefined) | inactive | inactive | inactive | inactive | 0.315% (inactive) | inactive | inactive | inactive | inactive | inactive | inactive | inactive | 1.04% (inactive) | inactive | inactive |  | inactive |  |  | 
8 | CCOP(=S)(OCC)SCSCC | inactive | inactive | inactive |  |  | inactive | inactive | inactive | inactive | inactive | inactive | inactive | 1.39% (inactive) | inactive | inactive | inactive | inactive | inactive | inactive | 
9 | CCCCOC(=O)c1ccccc1C(=O)OCc1ccccc1 | inactive | inactive | inactive | inactive | 3.01% (inactive) | inactive |  | inactive | inactive | inactive |  | inactive |  | inactive | inactive | inactive | inactive | inactive | inactive | 
10 | O=C(C(Cl)(Cl)Cl)C(Cl)(Cl)Cl | inactive | inactive | inactive |  |  | inactive | inactive | inactive | inactive | inactive | inactive | inactive | -7.45% (inactive) | inactive | inactive |  | inactive | inactive |  | 
11 | Nc1ccc(N=Nc2ccc(-c3ccc(N=Nc4c(S(=O)(=O)O)cc5cc(S(=O)(=O)O)c(N=Nc6ccccc6)c(O)c5c4N)cc3)cc2)c(N)c1 | inactive | inactive | 11.5 µM (active) |  |  | inactive | inactive | inactive | inactive | inactive | inactive | inactive | 23.2% (inactive) | inactive | inactive | inactive | inactive |  |  | 
12 | O=C1NCN(c2ccccc2)C12CCN(CCCOc1ccc(F)cc1)CC2 | inactive | inactive | inactive | inactive | -8.92% [at 42.5 µM] (inactive) |  |  | inactive | inactive |  |  | inactive |  | inactive | inactive | inactive |  | inactive |  | 
13 | COc1ccc(-c2ccccc2)cc1NNC(=O)OC(C)C | inactive | inactive |  | 31.9 µM (active) | -62.9% (inactive) |  | 51 µM (active) | inactive | inactive |  |  |  |  |  | inactive | inactive | inactive | inactive |  | 51 µM (active)
